According to PubChem BioAssay AID1508609 (The Scripps Research Institute Molecular Screening Center, 2020):
Among all 6,700 compounds or so, fewer than 10 were called active.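 The calls were made as follows: active = mean percent activation across replicates above the confirmation screen cutoff of 4.91%; inactive = the rest.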 A selection follows.

target: G-protein coupled receptor 151 (Homo sapiens) (UniProt Q8TDV0); assay: GPR151 agonism via beta-arrestin recruitment – cell-based, PathHunter beta-arrestin, luminescence, confirmation (AID 1508609); details: GPR151 PathHunter beta-arrestin cells, 90 min, at 11.2 µM, stronger effect = higher value, % of EA-reagent control over plate median
Sequence (Q8TDV0 whole entry, looked up): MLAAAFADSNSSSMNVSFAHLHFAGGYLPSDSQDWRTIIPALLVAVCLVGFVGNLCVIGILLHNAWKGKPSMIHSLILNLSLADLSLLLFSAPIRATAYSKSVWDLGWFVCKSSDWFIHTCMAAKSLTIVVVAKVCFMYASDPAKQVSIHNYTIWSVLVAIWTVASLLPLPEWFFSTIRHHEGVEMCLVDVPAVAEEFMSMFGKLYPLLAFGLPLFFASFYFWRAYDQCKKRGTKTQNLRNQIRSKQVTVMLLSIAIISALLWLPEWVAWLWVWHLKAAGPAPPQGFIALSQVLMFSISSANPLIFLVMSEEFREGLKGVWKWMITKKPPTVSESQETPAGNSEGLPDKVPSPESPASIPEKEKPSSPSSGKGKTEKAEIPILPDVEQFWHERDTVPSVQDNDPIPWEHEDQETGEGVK

activation, inactive:
COC(=O)c1c(NC(=O)Nc2ccc(Cl)c(Cl)c2)sc2c1CCCC2 0.7%, O=C1NCCN(Cc2ccc(-c3ccccc3)cc2)C1CC(=O)N1CCCCC1 (centres undefined) 0.39%, Cc1ccc(C)c(CN2CCC(n3nccc3NC(=O)C(C)(C)C)CC2)c1 0.69%, CCn1c(COc2ccccc2)nnc1Sc1ccc([N+](=O)[O-])cc1C=O 0.71%, Cc1cc(N2CCOCC2)ccc1C=C1C(=O)c2ccccc2C1=O -0.77%, COC(=O)c1c(-c2ccccc2)csc1NC(=O)c1ccc(OC)c([N+](=O)[O-])c1 0.78%, Cc1ccc(C(=O)Oc2ccccc2/C=N/N=C2\NC(=O)C(CC(=O)O)S2)cc1 (centres undefined) -0.38%, Cc1ccc(S(=O)(=O)Cn2nnnc2CN2CCN(c3ccccc3F)CC2)cc1 1.76%, CCN(CC)c1nc(Nc2ccccc2)nc(Nc2ccccc2)n1 -0.22%, C=CCn1c2ccccc2c2nnc(SCc3[nH]c(=O)[nH]c3C(=O)CCCCC(=O)OCC)nc21 1.2%, COC(=O)c1cc(NC(=O)COc2ccc([N+](=O)[O-])cc2)cc(C(=O)OC)c1 0.64%, CC(C)COC(=O)c1ccc(NC(=O)C2C3C=CC(C3)C2C(=O)O)cc1 (centres undefined) 1.05%, O=C(N/N=C\C=C\c1ccccc1)c1ccccn1 -0.98%, COc1ccc(NC(=S)N2CCN(S(=O)(=O)c3ccc(F)cc3)CC2)c(OC)c1 -0.28%, Cc1cccn2c(=O)c3cc(C(=O)NC4CCCCC4)c(=N)n(C4CCCCC4)c3nc12 -0.69%, OCCC1CN(Cc2ccc3cc(F)ccc3n2)CCN1C1CCCC1 (centres undefined) 1.64%, O=C(Cn1c(=O)n(Cc2ccccc2)c(=O)c2ccccc21)c1ccccc1 1.26%, CCOc1c(Cl)cc(CNCc2ccccc2)cc1OC -0.5%, COC(=O)c1oc2ccc(Br)cc2c1NC(C)=O 0.35%, O=C(c1ccc(CNS(=O)(=O)c2ccc(Cl)cc2)cc1)N1CCCC1 1.92%, C=CCc1cccc(/C=N/NC(=O)CCC(=O)Nc2ccc(Br)cc2)c1O -0.44%, O=C(CN1CCOCC1)Nc1c(Cl)cc(Cl)cc1Cl 0.82%, CCOC(=O)c1ccc(NC(=O)c2ncn(-c3ccccc3)n2)cc1 0.02%, Cn1ncc2c(NNC(=O)Cc3cccc4ccccc34)ncnc21 0.44%, CCCCc1ccc(NC(=O)CN2C(=O)C(C)SC(C)C2=O)cc1 (centres undefined) 0.42%, COc1ccc(CCNc2cc(C)nc(Nc3cccc(N(C)C)c3)n2)cc1 0.06%, O=C(Nc1ccc(NC(=O)c2cccc3c(Br)cccc23)cc1)c1ccco1 1.13%, COC(=O)[C@@H]1CC(O)CN1C(=O)C12CC3CC(CC(C3)C1)C2 (some centres undefined) 0.35%, CC1=C(C(=O)Nc2cccc(F)c2)C(c2ccccn2)C2=C(CCCC2=O)N1 (centres undefined) 0.25%, NC(=S)N/N=C/c1ccc([N+](=O)[O-])cc1 -0.11%, CC(C)C(=O)NC(=S)Nc1ccccc1F 0.14%, COc1ccc(C2(NC(=O)CCn3cnc4sc(C)c(C)c4c3=O)CCCCC2)cc1 0.69%, CCC1=C(C)c2cc3nc(C(=O)OCc4ccccc4)c(C)c-3c(C)n2C1C (centres undefined) -0.16%, CCN(CC)C(=O)C1CCCN(c2cc(N)nc(N)n2)C1 (centres undefined) -0.11%, CCC1C(=O)NCCN1Cc1ccc2c(c1)CN(Cc1c[nH]c3ccccc13)CCO2 (centres undefined) 1.68%, CN1C(=O)c2ccc(N3C(=O)c4cccc([N+](=O)[O-])c4C3=O)cc2C1=O -0.57%, Cc1ccc[n+](-c2ncnc(N)c2[N+](=O)[O-])c1 -0.67%, COc1cccc(-c2ocnc2C(=O)Nc2ccc3nc(-c4cccnc4)oc3c2)c1 0.94%, O=C(c1cc([N+](=O)[O-])ccc1NC1CCCCC1)N1CCOCC1 -1.3%, C=CCN1C(=O)CC(C(=O)OC)C12CCN(C1CCN(C(=O)OCC)CC1)CC2 (centres undefined) -0.6%, Cc1cccc(-n2nc3c(c2NC(=O)CCC2CCCCC2)CS(=O)(=O)C3)c1C 0.42%, COc1ccc(C2C(C#N)=C(N)Oc3c2c(C)nn3-c2ccccc2)cc1 (centres undefined) 0.69%, CC(=O)c1ccc(NC(=O)c2ccc(CN(c3ccc(C)c(C)c3)S(C)(=O)=O)cc2)cc1 -0.1%, CC1CCCC(NCc2c(C(=O)O)n(Cc3ccc(Cl)cc3)c3ccccc23)C1C (centres undefined) 0.3%, Cc1cccc(C)c1-n1c(=S)sc2c(=O)n(-c3cccc(Cl)c3)c(SCC#N)nc21 2.02%, CCCCc1ccc(N=Cc2nc(-c3cccc4ccccc34)oc2O)cc1 -1.01%, Cc1ccc(N2C(=O)CC(N3CCN(Cc4ccc(Cl)cc4)CC3)C2=O)cc1Cl (centres undefined) 0.04%, Oc1ccc(Cn2cc[nH]c2=S)cc1 -0.7%, CC(C)NC(=O)/C=C/c1ccccc1Cl -0.37%, COc1ccc(C(=O)CSc2nc3sc4c(c3c(=O)n2-c2ccc(Cl)cn2)CCCC4)c(F)c1 -0.67%, NC(=O)C1CCN(C(=O)c2ccc(-c3ccccc3)cc2)CC1 -1.12%, COCCNC(=S)N1CCN(c2ccccc2OC)CC1 0.65%, Cc1ccc(-c2nnc(N3CCOCC3)c3ccccc23)cc1S(=O)(=O)N1CCN(C)CC1 -0.46%, CC(C)n1c(=O)[nH]c2c(C(N)=O)nc(-c3ccc(-c4ccccc4)cc3)nc21 -0.04%, COc1ccc(OC)c(/C=N/n2nnnc2N)c1 -0.17%, O=C(NCc1ccsc1)c1ccc(-n2cccc2)cc1 0.53%, C=CCc1ccccc1OCCN1CCNCC1 -0.14%, Cc1ccc(S(=O)(=O)NCC(c2cccnc2)N2CCN(c3ccc(F)cc3)CC2)cc1 (centres undefined) -0.45%, CC(=O)NC(CC(=O)O)c1ccc(F)cc1 (centres undefined) 0.27%, CC(=O)c1c(C)[nH]c(C(=O)N2CCN(c3ccc(Cl)cc3)CC2)c1C -0.42%, CC(=O)Oc1cccc(N2C(=O)C3C4c5ccccc5C(C)(c5ccccc54)C3C2=O)c1 (centres undefined) -0.54%, O=C(CC1C(=O)NCCN1Cc1ccc2ccccc2c1)NCCCn1cccn1 (centres undefined) 0.42%, CC(=O)Oc1cc2c(C(=O)NCCN3CCOCC3)c(C)oc2c2ccccc12 -0.37%, CCOc1ccc(NC(=O)COc2cccc(C)c2C)cc1 0.66%, Cc1cc2c(cc1S(=O)(=O)CCC(=O)Nc1ccccc1Cl)OCC(=O)N2 0.39%, O=C(CC12CC3CC(CC(C3)C1)C2)Nc1ccc2oc(=O)ccc2c1 -0.22%, CCOc1cc(C2C3=C(CCCC3=O)NC3=C2C(=O)CCC3)cc(Br)c1OCC 0.37%, COc1ccc([N+](=O)[O-])cc1NC(=O)C1CC(Cl)=CCC1C(=O)O (centres undefined) 0.92%, Brc1cnc(NC2CCCCC2)nc1 1.03%, COc1cc(-c2coc3cc(O[C@@H]4O[C@H](CO)[C@@H](O)[C@H](O)[C@H]4O)c(OC)c(O)c3c2=O)cc(O)c1OC -0.2%, COc1ccc(OC)c(S(=O)(=O)Oc2ccc(Cl)c3cccnc23)c1 0.21%, O=C(NCCO)c1cnc(NC2CCN(Cc3ccccc3)CC2)s1 0.92%, COc1ccc(C=O)cc1OCc1ccc(F)cc1 -0.07%, C=C(C)CSc1nc2sc3c(c2c(=O)n1-c1ccc(OC)cc1)CC(C)(C)OC3 0.13%, COC(=O)C1=CN(Cc2ccc(Cl)cc2)C=C(C(=O)OC)C1c1cc(OC)c(O)c(OC)c1 0.02%, Nc1nc(NC(=O)/C=C/c2ccc(F)cc2)nn1-c1ccccc1 0.79%, COCCNc1nc2nonc2nc1N(C)Cc1ccncc1C 1.1%, CC(C)N1CCc2c(sc(NC(=O)Cc3ccccc3)c2C#N)C1 0.16%, CC(C)c1ccc(CN[C@H]2C[C@H]3C(=O)N[C@@H](COCc4ccccc4)C(=O)N3C2)cc1 0.67%, CC(C)n1c(Nc2ccc3ncccc3c2)nc2c(NC3CC3)ncnc21 -0.12%, Cc1ccc(/C=C2/C(=O)NC(=O)N(c3ccccc3)C2=O)cc1[N+](=O)[O-] 0%, CN(C)c1cccc(Nc2cc(C(=O)Nc3ccc(N4CCOCC4)cc3)ccn2)c1 -1.31%, O=C(Nc1ccc(N2CCCC2=O)cc1)c1cncc(Br)c1 0.8%, COc1cc(Nc2ccnc(Nc3ccc(N4CCOCC4)cc3)n2)cc(OC)c1OC 3.41%, COc1ccc(COC(=O)NNC(=O)c2cccc(Cl)c2)cc1 -0.17%, CCOC(=O)C(C(=O)c1ccccc1)C1(O)C(=O)c2ccccc2C1=O (centres undefined) -0.37%, CCC(CC)C(=O)N1CCN(Cc2nc3sc(C)c(C)c3c(=O)[nH]2)CC1 0.36%, CCC(=O)Nc1cc(C(=O)O)ccc1C 0.34%, CCOC(=O)c1[nH]c2ccc(OC)cc2c1NC(=O)CN(C)C 0.64%, COc1ccc(C2=NN(C(=O)c3cc(OC)c(OC)c(OC)c3)C(c3ccc(Cl)cc3)C2)cc1OC (centres undefined) 0.2%, Cc1ccc(N2C(=O)CC(NCCN3CCOCC3)C2=O)cc1 (centres undefined) 0.27%, c1cncc(Nc2nc(NC3CC3)c3ncn(C4CCCCC4)c3n2)c1 -0.06%, CCCCOC(=O)C1=C(C)NC2=C(C(=O)CCC2)C1c1cccc([N+](=O)[O-])c1 (centres undefined) -0.99%, CC(=O)Nc1ccc(NC(=O)c2ccc3nc(Br)sc3c2)cc1 -0.12%, O=C(COc1ccc([N+](=O)[O-])cc1)Nc1ccc2oc(-c3cccc(F)c3)nc2c1 0.23%, COCC(=O)Nc1c(I)c(C(=O)NCC(O)CO)c(I)c(C(=O)N(C)CC(O)CO)c1I (centres undefined) -0.27%, CCN(CC)C(=O)C1CCCN(c2ncc(C)c(NCc3cccc(C(F)(F)F)c3)n2)C1 (centres undefined) 1.13%, COc1ccc2nc(/C(C#N)=C\c3cc4c(cc3OC)OCO4)[nH]c2c1 0.91%, Cc1cc(Nc2ccc(F)cc2)n2cnnc2n1 1.15%, CN(Cc1ccccc1)C(=O)c1nc2ccc(-c3cn[nH]c3)cc2s1 0.57%, O=C(/C=C/c1ccccc1)c1ccccc1O -0.11%, COC(=O)Cn1ncc2c3ccccc3n(Cc3cccc(Cl)c3)c2c1=O 0.15%, COc1ccc(CCNC(=S)NCc2cc(C)n(C)n2)cc1OC -0.26%, O=C1/C(=C\c2ccccc2)C(N2CCOCC2)=NN1c1ccc([N+](=O)[O-])cc1 0.23%, CC12CCC(C(=O)NC3CCCCC3)(OC1=O)C2(C)C (centres undefined) 0.51%, CN(Cc1nc(-c2ccc3c(c2)OCO3)no1)C1CCCc2ccccc21 (centres undefined) 0.68%, COc1ccc(-c2noc(-c3ccccc3Cl)n2)cc1 -0.15%, Cc1ccc2c(c1)N(CC(=O)N1CCC(C)CC1)C(=O)c1cccnc1O2 0.11%, CC(/C=N\NC(=O)CSc1nc(C)cc(C)n1)=C\c1ccccc1 -1.7%
